Assay in all cases: Primary qHTS to identify gynecologic anti-cancer compounds using libraries of approved drugs and bioactive compounds (AID 1345084); also: nearly all actives have a fitted effect of over 55% in size
On the technique in general: In qHTS, concentration-response curves come from the screen itself.

Experiment [1] concerns C33A. Particulars: Gynecologic cancer cell panel viability, ATPlite luminescence, 48 h; series mostly up to 57.5 µM. In a few lines: (§1)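 Five-point cytotoxicity, 48 h drug exposure at 37 C, 5% CO2, on cells seeded 16 h beforehand. ATP content read by ATPlite luminescence.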
In experiment [2] the test system is CAOV3. Particulars: Gynecologic cancer cell panel viability, ATPlite luminescence, 48 h; series mostly up to 57.5 µM. In a few lines: as §1
(In general: In ATP-based viability assays light output follows the ATP content of the culture.)

The subject of experiment [3] is CASKI. Conditions: Gynecologic cancer cell panel viability, ATPlite luminescence, 48 h; series mostly up to 57.5 µM. In a few lines:
as §1

Experiment [4] relates to HeLa. Particulars: Gynecologic cancer cell panel viability, ATPlite luminescence, 48 h; series mostly up to 57.5 µM. The essentials: as §1
The subject of experiment [5] is Hek293T. Particulars: Gynecologic cancer cell panel viability, ATPlite luminescence, 48 h, control line for the selectivity index; series mostly up to 57.5 µM. The essentials: as §1
Experiment [6] deals with JEG-3. Particulars: Gynecologic cancer cell panel viability, ATPlite luminescence, 48 h; series mostly up to 57.5 µM. The essentials:
as §1

Experiment [7] deals with OV90. Conditions: Gynecologic cancer cell panel viability, ATPlite luminescence, 48 h; series mostly up to 57.5 µM. The essentials: as §1
For experiment [8], the system named is Tov-21-G. Conditions: Gynecologic cancer cell panel viability, ATPlite luminescence, 48 h; series mostly up to 57.5 µM. The essentials: as §1
The test system of experiment [9] is Tov112D. Particulars: Gynecologic cancer cell panel viability, ATPlite luminescence, 48 h; series mostly up to 57.5 µM. In a few lines: as §1
Experiment [10] concerns PA-1. Particulars: Gynecologic cancer cell panel viability, ATPlite luminescence, 48 h; series mostly up to 57.5 µM. In a few lines:
as §1

Experiment [11] relates to SKOV3. Particulars: Gynecologic cancer cell panel viability, ATPlite luminescence, 48 h; series mostly up to 57.5 µM. In a few lines:
as §1

The subject of experiment [12] is Es-2. Particulars: Gynecologic cancer cell panel viability, ATPlite luminescence, 48 h; series mostly up to 57.5 µM. In a few lines: as §1

Inconclusive results are not listed. Values without a mark were called inactive. Active and inactive are the calls of the source. Calls follow the shape of the dose curve; as a rule, active = well fitted cell-killing curve with a large enough effect; inconclusive = small, poorly fitted or top-dose-only effect, or effect the other way; inactive = flat fitted curve, though single readings scatter.
% is scaled to controls: 0 for no effect and ±100 for the full control effect; potency is read from the fitted curve at half-maximal effect.

Take `COc1ccc2c(c1)C=C1Cn3c-2c(C2CCCCC2)c2ccc(cc23)C(=O)NS(=O)(=O)N(C)CCOCCN(C)C1=O`: the Potency result in experiment [1], in experiment [2], in experiment [4], in [5], in [6] and in [7] was “inactive” in each case. Moreover, the Potency result in [8] and in experiment [9] was “inactive” each time. Also, in experiment [3], the compound was called inactive.
Consider `COc1cc(C(C)=O)ccc1O[C@@H]1O[C@H](CO[C@@H]2OC[C@@H](O)[C@H](O)[C@H]2O)[C@@H](O)[C@H](O)[C@H]1O`, for which the Potency entry in experiment [1], in [2], in [4], in experiment [5], in [6] and in [7] was “inactive” throughout. The Potency entry in experiment [10], in experiment [11], in experiment [8] and in experiment [9] was “inactive” in each case. In addition, the compound was classed as inactive in experiment [3].
For the compound `CC1=C2CC3C(CCC3(C)O)C(C)(O)CC2OC1=O` (stereo not given), the Potency entry in experiment [1], in experiment [2], in experiment [12], in experiment [4], in [5] and in experiment [6] was “inactive” each time. Further, the Potency entry in experiment [11], in experiment [8] and in [9] was “inactive” throughout. The result in experiment [3] was inactive.
With `CN(C)C(=O)C(O)C(Cc1ccccc1)NC(=O)c1cc2cc(Cl)ccc2[nH]1` (stereo not given), the Potency entry in [1], in experiment [2], in experiment [12], in experiment [4], in experiment [6] and in experiment [7] was “inactive” throughout. Also, the Potency entry in experiment [10], in experiment [11] and in experiment [9] was “inactive” throughout. The call in experiment [3] was inactive.
Turning to `CCC(C)/C=C(C)/C=C/C1=CC2=C(Cl)C(=O)C(C)(OC(C)=O)C(=O)C2=CN1C(CCCN=C(N)N)C(=O)O` (stereo not given), the Potency entry in experiment [1], in experiment [2], in experiment [12], in experiment [4], in experiment [6] and in experiment [7] was “inactive” each time. Moreover, the Potency entry in experiment [11], in experiment [8] and in experiment [9] was “inactive” each time. In experiment [3], the compound was called inactive.
Consider `CC(=O)OC12CC(C)C(OC(=O)c3ccccc3)C1/C=C(/C)C(OC(=O)c1ccccc1)CC(=O)C(C)(C)/C=C/C(C)C2=O` (stereo not given), for which the Potency entry in experiment [1], in experiment [2], in [4], in experiment [5], in [7] and in experiment [10] was “inactive” throughout. Further, the Potency entry in experiment [11], in [8] and in experiment [9] was “inactive” throughout. Further, the call in [3] was inactive. For the same compound, in [12], the Potency was 2820 nM (active).
As for `FC(F)(F)Oc1ccc(-c2ccc3nnc(C(F)(F)F)n3c2)cc1`, the Potency entry in experiment [1], in [2], in experiment [12], in experiment [5], in [6] and in experiment [7] was “inactive” throughout. In addition, the Potency entry in experiment [10], in [11], in [8] and in experiment [9] was “inactive” throughout. Besides, in experiment [3], the call was inactive.
On to `CC1(C)CCC2(C(=O)O)C(O)CC3(C)C(=CCC4C5(C)CCC(OC6OC(CO)C(O)C(O)C6OC6OC(CO)C(O)C(O)C6OC6OCC(O)(CO)C6O)C(C)(C)C5CCC43C)C2C1` (stereo not given), for which the activity change, negative = cytotoxicity in experiment [1] was -3% [at 11.6 µM]; in [2] it was 12.3% [at 11.6 µM]; in experiment [3], -10.6% [at 11.6 µM]; in [12], -1.15% [at 11.6 µM]; in experiment [5] it was 13.1% [at 11.6 µM]; in experiment [6] it was -1.43% [at 11.6 µM]. For the same compound, the activity change, negative = cytotoxicity in [7] was -4.37% [at 11.6 µM]; in [10] it was -4.82% [at 11.6 µM]; in experiment [11], 9.15% [at 11.6 µM]; in experiment [8], -4.95% [at 11.6 µM]; in experiment [9], 1.07% [at 11.6 µM].
Turning to `O=C(O)c1ccc(NC(=O)[C@H](CC2CCCC2)n2cnc(C(F)(F)F)c2)nc1`, the Potency result in experiment [1], in experiment [2], in experiment [12], in experiment [5], in experiment [6] and in [7] was “inactive” each time. Besides, the Potency entry in experiment [10], in experiment [11], in experiment [8] and in [9] was “inactive” in each case. In [3], the compound was classed as inactive.
For `Cc1nc(-c2cccnc2)sc1C(=O)Nc1ccccc1-c1cn2c(CN3CCOCC3)csc2n1`, the Potency result in experiment [1], in experiment [2], in experiment [12], in experiment [4], in experiment [5] and in experiment [6] was “inactive” in each case. Moreover, the Potency result in [7], in experiment [10], in [11], in experiment [8] and in experiment [9] was “inactive” throughout.
For `CCC(C)/C=C(C)/C=C/C1=CC2=C(Cl)C(=O)C(C)(OC(C)=O)C(=O)C2=CN1C(CCC(=O)O)C(=O)O` (stereo not given), the Potency entry in experiment [1], in [2], in experiment [12], in experiment [4], in experiment [6] and in [7] was “inactive” throughout. The Potency entry in experiment [10], in experiment [11], in experiment [8] and in experiment [9] was “inactive” each time. Besides, in experiment [3], the outcome was inactive.
For `COC(=O)c1[nH]c(=O)c2ccccc2c1-c1ccc[nH]1`, the Potency entry in [1], in [2], in [4], in experiment [6], in [7] and in experiment [10] was “inactive” each time. Moreover, the Potency entry in [8] was “inactive”. Further, the compound was classed as inactive in [3].
As for `COc1ccc([C@H]2OC[C@H]3[C@@H]2CO[C@@H]3c2ccc(O[C@@H]3O[C@H](CO)C(O)[C@H](O)[C@H]3O)c(OC)c2)cc1OC` (stereo not given in full), the Potency result in [1], in [2], in [12], in experiment [4], in experiment [5] and in experiment [7] was “inactive” each time. The Potency entry in [10], in [8] and in [9] was “inactive” in each case. The outcome in experiment [3] was inactive.
In the case of `CC1(C)C2CCC1(C)C(OC(=O)C(O)(CC(=O)O)CC(=O)O)C2` (stereo not given), the Potency result in [1], in experiment [2], in experiment [12], in experiment [4], in experiment [6] and in [7] was “inactive” each time. In addition, the Potency entry in experiment [10], in experiment [11], in experiment [8] and in [9] was “inactive” in each case. Moreover, the outcome in [3] was inactive.
